From the supplement of paper PMC8728848
Only a selection was taken, and the strongest signals are over-represented in it overall.

What was measured:
Assay in all cases: glycan array binding signal (z-score within array); higher = stronger binding
Conditions in all cases: glycan notation: IUPAC condensed, linker removed
[1] = target: GalNAc3S(b1-4)[Fuc(a1-3)]GlcNAc
Summary of the method: (§1)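 Negative Z-scores can be read as non-binding. The Z-score is calculated within each array and then averaged across arrays of one protein sequence at different concentrations or buffers and across linkers. Arrays, 3228 in all, were curated from the Consortium for Functional Glycomics database and kept only where the protein sequence was available.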

[2] = target: Glc(a1-6)Glc(a1-6)Glc(a1-6)Glc
Summary of the method: as §1

[3] = target: GlcA3S(b1-3)Gal(b1-4)GlcNAc(b1-2)Man
Summary of the method: as §1

[4] = target: GlcNAc(a1-4)Gal(b1-4)GlcNAc(b1-3)Gal(b1-4)GlcNAc
Summary of the method: as §1

[5] = target: GlcNAc(b1-2)[GlcNAc(b1-6)]Man(a1-6)[GlcNAc(b1-4)][GlcNAc(b1-2)Man(a1-3)]Man(b1-4)GlcNAc(b1-4)GlcNAc
Summary of the method: as §1

[6] = target: GlcNAc(b1-3)Gal(b1-4)GlcNAc(b1-3)Gal(b1-4)GlcNAc(b1-2)[GlcNAc(b1-3)Gal(b1-4)GlcNAc(b1-3)Gal(b1-4)GlcNAc(b1-6)]Man(a1-6)[GlcNAc(b1-3)Gal(b1-4)GlcNAc(b1-3)Gal(b1-4)GlcNAc(b1-2)Man(a1-3)]Man(b1-4)GlcNAc(b1-4)[Fuc(a1-6)]GlcNAc
Summary of the method: as §1

[7] = target: GlcNAc(b1-3)GalNAc
Summary of the method: as §1

[8] = target: Man(a1-3)[Man(a1-6)]Man
Summary of the method: as §1

[9] = target: Man(a1-3)[Man(a1-6)]Man(b1-4)GlcNAc(b1-4)GlcNAc
Summary of the method: as §1

[10] = target: Neu5Ac(a2-3)Gal(b1-3)[Fuc(a1-4)]GlcNAc
Summary of the method: as §1

[11] = target: Neu5Ac(a2-3)Gal(b1-3)[GlcNAc(b1-6)]GalNAc
Summary of the method: as §1

[12] = target: Neu5Ac(a2-3)Gal(b1-4)Glc
Summary of the method: as §1

[13] = target: Neu5Ac(a2-3)Gal(b1-4)GlcNAc(b1-2)[Neu5Ac(a2-3)Gal(b1-4)GlcNAc(b1-4)]Man(a1-3)[GlcNAc(b1-4)][Neu5Ac(a2-3)Gal(b1-4)GlcNAc(b1-2)[Neu5Ac(a2-3)Gal(b1-4)GlcNAc(b1-6)]Man(a1-6)]Man(b1-4)GlcNAc(b1-4)GlcNAc
Summary of the method: as §1

[14] = target: Neu5Ac(a2-3)Gal(b1-4)GlcNAc(b1-3)GalNAc
Summary of the method: as §1

[15] = target: Neu5Ac(a2-3)Gal(b1-4)GlcNAc(b1-6)[Gal(b1-3)]GalNAc
Summary of the method: as §1

[16] = target: Neu5Ac(a2-3)Gal(b1-4)GlcNAc6S
Summary of the method: as §1

[17] = target: Neu5Ac(a2-3)Gal(b1-4)[Fuc(a1-3)]GlcNAc(b1-2)Man
Summary of the method: as §1

[18] = target: Neu5Ac(a2-3)Gal6S(b1-4)GlcNAc
Summary of the method: as §1

[19] = target: Neu5Ac(a2-6)Gal
Summary of the method: as §1

[20] = target: Neu5Ac(a2-6)Gal(b1-4)GlcNAc(b1-2)Man(a1-6)[Gal(b1-4)GlcNAc(b1-2)Man(a1-3)]Man(b1-4)GlcNAc(b1-4)GlcNAc
Summary of the method: as §1

[21] = target: Neu5Ac(a2-6)Gal(b1-4)GlcNAc(b1-3)Gal(b1-4)GlcNAc(b1-2)Man(a1-3)[Neu5Ac(a2-6)Gal(b1-4)GlcNAc(b1-3)Gal(b1-4)GlcNAc(b1-2)Man(a1-6)]GalNAc
Summary of the method: as §1

[22] = target: Neu5Ac(a2-6)Gal(b1-4)GlcNAc(b1-3)Gal(b1-4)GlcNAc(b1-6)[Gal(b1-3)]GalNAc
Summary of the method: as §1

[23] = target: Neu5Ac(a2-6)Gal(b1-4)GlcNAc(b1-3)[Neu5Ac(a2-6)Gal(b1-4)GlcNAc(b1-6)]GalNAc
Summary of the method: as §1

[24] = target: Neu5Ac(a2-6)Gal(b1-4)GlcNAc(b1-6)GalNAc
Summary of the method: as §1

[25] = target: Neu5Ac(a2-8)Neu5Ac(a2-3)Gal(b1-4)GlcNAc
Summary of the method: as §1

[26] = target: Neu5Ac(b2-6)Gal(b1-4)GlcNAc
Summary of the method: as §1

[27] = target: Neu5Ac(b2-6)GalNAc
Summary of the method: as §1

B1: BT3172pd (Bacteroides thetaiotaomicron) (protein)
chain: MLPLRAEHYYYKQISLKEGLPSNVRCILRDEQGFIWIGTKAGLGKFDGHQLKRYKHQANDPHSLLHNLIYQIAEDKQHNIWILTEKGIARYQQQSNNFTFPTDEEGNYITAYSFCLVPDGILFGGKDRIYKYSYKDSSLRLLQYFNANSFKITALSVWDSKTLLCCSRWTGLYLVDLQTGEHRRPPFDCGPEITSMITDSKNRIWIAPYSGGLRCYSRDGKLSASYTTHNSSLSNDIVLSLAEREEQLWIGTDGGGINILHPETGEISQLEYIPGRENYSLPANSILCLHNDYNNNVWAGSTCNGLISIREVSMKTYTDVVPGNDRGLSNGTVRSLYRQSPDSIWIGTDGGGINLFSPHTEKFTHYSSTWGDKVAFISGFTPGKLLISLFSKGVFVFNPATGEKQPFTIIDKETTTRLCNRGKSVNLYQNTPNTVLFLGDHIYQYHLKEKKFSTITEEEGKDIVGTLVPFDHQENLTYINDIKHIYELDDQTSRLKTVFECYTDTVISSVSHDEQGHFWIGSNFGLIHYDPVLKSRTLVPTNLFTEINMVLCDQKGKVWIGVDNMLFAYFIKEQKFVLFGESNGAIQNEYLPNARLVNEQGDAYIGGVKGMLRIDGQLLLNTSEMPELQLLDITINGESANHEWYNHPAKISVPWNSNISIRIMSREEDIFRQKIYRYQIEGLNNEYTESYNPELVIRSLLPGSYRIMASCTAKDGSWIPDQQVLELTVLPPWYRTHHHHHH
glycan array binding signal (z-score) [1]: 6.05 | glycan array binding signal (z-score) [2]: 0.665 | glycan array binding signal (z-score) [3]: -0.286 | glycan array binding signal (z-score) [4]: -0.207 | glycan array binding signal (z-score) [5]: -0.604 | glycan array binding signal (z-score) [6]: -0.268 | glycan array binding signal (z-score) [7]: 3.09 | glycan array binding signal (z-score) [8]: -0.387 | glycan array binding signal (z-score) [9]: 0.075 | glycan array binding signal (z-score) [10]: -0.042 | glycan array binding signal (z-score) [11]: -0.406 | glycan array binding signal (z-score) [12]: 4.78 | glycan array binding signal (z-score) [13]: -0.441 | glycan array binding signal (z-score) [14]: 0.355 | glycan array binding signal (z-score) [15]: -0.43 | glycan array binding signal (z-score) [16]: 2.43 | glycan array binding signal (z-score) [17]: -0.094 | glycan array binding signal (z-score) [18]: 0.228 | glycan array binding signal (z-score) [19]: 4.96 | glycan array binding signal (z-score) [20]: 0.765 | glycan array binding signal (z-score) [21]: -0.692 | glycan array binding signal (z-score) [22]: 6.02 | glycan array binding signal (z-score) [23]: 5.76 | glycan array binding signal (z-score) [24]: 0.094 | glycan array binding signal (z-score) [25]: -0.788 | glycan array binding signal (z-score) [26]: -1.02 | glycan array binding signal (z-score) [27]: 0.736
